Broadly, the inhibition is the drop in the measured response relative to a control, in per cent.

From ChEMBL document CHEMBL3433997, “St. Jude Leishmania screening dataset” (2016) come the findings set out here.

What all share (format): functional
Assay [1] addresses Solute carrier family 2, facilitated glucose transporter member 1 (Homo sapiens) (UniProt P11166). Kind of assay: ST_JUDE_LEISH: Cytotoxicity at 2uM final concentration against transgenic Leishmania Mexicana promastigotes LmGLUT1 that are glucose transport deficient and complemented with the human glucose transporter GLUT1. Activity is measured by DNA content using SYBR green in vitro.

The target of assay [2] is Hexose transporter 1 (Plasmodium falciparum) (UniProt O97467). The assay can be described thus: ST_JUDE_LEISH: Cytotoxicity at 2uM final concentration against transgenic Leishmania Mexicana promastigotes LmPfHT that are glucose transport deficient and complemented with the Plasmodium falciparum hexose transporter. Activity is measured by DNA content using SYBR green in vitro.

The target in assay [3] is Glucose transporter (Leishmania mexicana) (UniProt O61059). Kind of assay: ST_JUDE_LEISH: Cytotoxicity at 2uM final concentration against transgenic Leishmania Mexicana promastigotes LmGT2 that are glucose transport deficient and complemented with the L. Mexicana glucose transporter 2. Activity is measured by DNA content using SYBR green in vitro.

Solute carrier family 2, facilitated glucose transporter member 1 (Homo sapiens), sequence (P11166 whole entry): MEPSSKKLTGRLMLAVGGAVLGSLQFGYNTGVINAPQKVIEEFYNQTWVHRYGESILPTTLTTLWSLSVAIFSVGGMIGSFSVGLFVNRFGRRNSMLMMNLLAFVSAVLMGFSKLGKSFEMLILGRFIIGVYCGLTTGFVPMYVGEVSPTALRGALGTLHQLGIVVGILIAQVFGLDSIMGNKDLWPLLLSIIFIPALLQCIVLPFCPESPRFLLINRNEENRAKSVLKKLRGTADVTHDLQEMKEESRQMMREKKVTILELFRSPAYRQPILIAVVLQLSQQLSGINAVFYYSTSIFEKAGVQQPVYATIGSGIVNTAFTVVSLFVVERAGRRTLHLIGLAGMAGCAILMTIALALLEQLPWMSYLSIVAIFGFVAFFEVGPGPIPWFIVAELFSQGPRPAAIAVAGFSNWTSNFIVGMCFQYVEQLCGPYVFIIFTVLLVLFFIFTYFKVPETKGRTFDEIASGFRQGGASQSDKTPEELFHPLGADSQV

For the compound `N=C(N)Nc1nc(-c2ccc(NC(=O)Nc3cccc(-c4csc(NC(=N)N)n4)c3)cc2)cs1`, the inhibition in assay [1] was -0.61%; in assay [2], 0%; in assay [3], -0.17%.
Taken in the same sequence, the figures for `C=CCn1c(Sc2ccc(C#N)c([N+](=O)[O-])c2)nnc1-c1cc(OC)cc(OC)c1` were 12.5%, 13.4% and 10.9%.
Turning to `CN(C)C(=O)CCCn1c(CNCCCNc2cc(=O)c3ccccc3[nH]2)cc2c(Cl)cc(Cl)cc21`, the inhibition in assay [1] was determined as 0.57%; in assay [2], 2.54%; in assay [3], 2%.
Consider `CCOC(=O)c1ccc(COc2ccc(C)nc2)cc1`, for which the inhibition in assay [1] was -1.54%; in assay [2], -0.85%; in assay [3] it was 0.17%.
Taken in the same sequence, the figures for `Cc1ccc(NC(=O)c2ccc3nccnc3c2)cc1OC1CCN(Cc2ccc(F)cc2)CC1` were 10.6%, 11.1% and 10.5%.
Taken in the same sequence, the figures for `CC(C)(C)c1cc(NC2CC2)nc(-c2ccccn2)n1` were 1.4%, 3.18% and 4.03%.
Taken in the same sequence, the figures for `CCCCNC(=N)Nc1ccc(OCCCOc2ccc(NC(=N)NCCCC)cc2)cc1` were -1.92%, -1.63% and 0.01%.
Regarding `COc1cc(CNC2Cc3ccccc3C2)ccc1Oc1ccc2nc[nH]c2c1`, the figures for the inhibition in assay [1], in assay [2] and in assay [3] were 2.66%, 0.67% and 0.95%, respectively.
Taken in the same sequence, the figures for `Cc1cc(NCCC(=O)NCCc2ccccc2)nc(NCCc2ccc(F)cc2)n1` were 2.76%, 3.87% and 2.22%.
For the compound `CCc1ccc(-n2c(=O)c3cccnc3n2CC(=O)NC2CCCC2)cc1`, the inhibition in assay [1] is 1.13%; in assay [2] it was -0.35%; in assay [3], -1.74%.
Taken in the same sequence, the figures for `O=C(Nc1ccc(O)c(-c2nc3ccccc3[nH]2)c1)c1ccc([N+](=O)[O-])cc1` were -2.13%, -0.21% and 1.31%.
Taken in the same sequence, the figures for `Cn1cncc1C(=O)Nc1cccc(-c2cccc(-c3nc4cc(F)ccc4[nH]3)c2)c1` were 4%, 3.24% and 1.75%.
Taken in the same sequence, the figures for `COc1ccc(CNC(=O)NC2CCN(c3ccnc(Nc4ccc(F)cc4)n3)C2)cc1` (centres undefined) were 7.84%, 5.37% and 7.65%.
